This excerpt belongs to a sample that is enriched for hits.
BAP1 block – inhibitors of BAP1 deubiquitinase, primary screen, biochemical, Ub-AMC fluorescence, kinetic; AID 436, 2006; calls only at 20 µM; recombinant BAP1, Ub-AMC hydrolysis fluorescence kinetic; stronger effect = lower value; Ubiquitin carboxyl-terminal hydrolase BAP1 (Homo sapiens), Q92560; 0.48% of 72,000 active;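 active = activity remaining at or below 50% of control, provided the compound also passes the data quality filters; inactive = the rest, including low values that fail the filters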;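 note: 100% = DMSO wells rate and 0% = substrate alone blank rate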
Target sequence (Q92560 whole entry, looked up): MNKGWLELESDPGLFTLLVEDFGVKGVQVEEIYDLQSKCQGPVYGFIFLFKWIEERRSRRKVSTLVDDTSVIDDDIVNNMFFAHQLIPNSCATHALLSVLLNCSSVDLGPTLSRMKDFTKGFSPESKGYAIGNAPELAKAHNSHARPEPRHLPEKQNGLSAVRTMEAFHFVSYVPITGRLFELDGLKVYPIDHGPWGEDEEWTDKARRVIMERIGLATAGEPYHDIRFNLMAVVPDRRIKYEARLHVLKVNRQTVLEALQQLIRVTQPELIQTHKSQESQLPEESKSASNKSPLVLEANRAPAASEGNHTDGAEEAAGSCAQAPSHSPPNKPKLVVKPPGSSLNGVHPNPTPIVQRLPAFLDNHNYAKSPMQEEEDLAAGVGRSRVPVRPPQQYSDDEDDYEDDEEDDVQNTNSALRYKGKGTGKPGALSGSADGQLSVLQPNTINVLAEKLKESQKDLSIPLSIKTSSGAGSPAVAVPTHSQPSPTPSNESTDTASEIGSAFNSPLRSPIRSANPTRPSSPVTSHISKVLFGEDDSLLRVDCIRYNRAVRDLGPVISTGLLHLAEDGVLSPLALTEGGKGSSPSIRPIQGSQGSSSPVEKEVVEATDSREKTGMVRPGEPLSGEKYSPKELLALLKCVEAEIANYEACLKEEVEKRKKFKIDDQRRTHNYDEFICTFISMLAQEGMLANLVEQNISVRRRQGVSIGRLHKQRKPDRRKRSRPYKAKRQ
D1 allo mod – D1 CRE-luciferase signal change, two-sided – cell-based, HEK293 D1, dopamine EC30, D1 allosteric modulator project, primary screen; dopamine EC30 potentiation; actives deviate in either direction; 5.9% of 58,000 active; D(1A) dopamine receptor (Homo sapiens), P21728; B-score at 10 µM;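 active = luminescence count or its row- and column-corrected plate score outside the 99.7% band of the plate's sample wells, on either side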
DAT uptake mod – changed hDAT dopamine uptake under cocaine IC80, either direction, primary screen, cocaine antagonist project, cell-based, LLC-PK1 hDAT, [14C]-dopamine uptake, MLSMR. B-score at 10 µM. LLC-PK1 hDAT cells, [14C]-dopamine uptake with cocaine IC80; actives deviate in either direction. 1.3% of 110,000 active. AID 449768, 2010. Sodium-dependent dopamine transporter (Homo sapiens), Q01959;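 active = Z score or B-score, a plate-position-corrected score, falls beyond the plate's 99.7% confidence bounds, in either direction; inactive = both scores lie inside the 99.7% bounds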;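 note: scored against the spread of the other compound wells on the same plate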
* = called active by the depositor; i = inactive; . = not tested or not shown; + = active, no number.

SMILES | BAP1 block | D1 allo mod | DAT uptake mod
CCOc1ccc(C=Nc2ccccc2Sc2c(C)n[nH]c2C)cc1 | i | . | .
CCOC(=O)c1c(NC(=O)CSc2n[nH]c(CNc3ccccc3)n2)sc(C)c1C | . | . | -0.000992
Cc1ccc(C(=O)Nc2nc(C34CC5CC(CC(C5)C3)C4)cs2)cc1 | i | . | .
O=C(Nc1nc(-c2nc3ccccc3s2)cs1)c1ccco1 | i | 0.113 | -1.78
O=C(CSc1nnc(-c2ccc(F)cc2)o1)Nc1ccc(S(=O)(=O)N2CCCC2)cc1 | i | -0.0837 | -0.317
CC1CCc2cc(F)ccc2N1C(=O)c1ccc2c(c1)OCO2 (stereo not drawn) | i | -0.289 | -0.617
Cn1c(NCc2ccccc2)nc2c1c(=O)n(Cc1ccc(Br)cc1)c(=O)n2C | i | . | 1.06
Cc1ccccc1NC(=O)NCCCN1CCN(c2ccccc2)CC1 | . | . | -0.519
NS(=O)(=O)c1ccc(NC(=O)C2COc3ccccc3O2)cc1 (stereo not drawn) | . | . | 0.741
CC1CN(C(=O)Nc2ccc3snnc3c2)c2ccccc21 (stereo not drawn) | i | -3.41 | 2.64*
O=C(Nc1ccccc1F)c1cc(F)ccc1[N+](=O)[O-] | i | . | .
Nc1c(-c2ccccc2)cnn1-c1cccc([N+](=O)[O-])c1 | . | . | -0.0219
O=C(CSc1nccn1-c1ccc(Cl)cc1)Nc1ccc2c(c1)OCO2 | i | -1.27 | 0.734
Cc1cccc(C)c1Nc1nc2ccccc2o1 | i | 0.723 | 0.0744
COc1cc(C2CC(C(F)(F)F)n3ncc(C(=O)NC(C)(C)C)c3N2)cc(OC)c1OC (stereo not drawn) | i | . | .
COc1ccc(Nc2ncc3c(n2)CC(c2ccccc2)CC3=O)cc1 (stereo not drawn) | i | 9.79* | 0.552
C=CCn1c(=O)c(C(=O)Nc2ccc(O)cc2)c(O)c2ccccc21 | i | . | .
O=C1Nc2ccccc2C1=NC1CCS(=O)(=O)C1 (stereo not drawn) | i | . | .
CCOc1ccccc1Oc1ccc(C(F)(F)F)cn1 | i | -4* | -0.0214
COc1ccc(CCn2c(=N)c(C(=O)NCc3ccco3)cc3c(=O)n4ccccc4nc32)cc1OC | i | . | .
O=C(NCCc1ccccc1)c1nn2c(c1Cl)NC(c1cccs1)CC2C(F)(F)F (stereo not drawn) | i | . | .
COc1ccc(CNc2nc3nc(C)c(Cl)c(C)n3n2)cc1OC | i | 6.17* | 1.09
c1ccc(-c2nc3nonc3c3nc4ccccc4n23)cc1 | i | 0.799 | -0.578
Cc1cc(C)n(-c2nc(SCCN(C)C)c3c4c(sc3n2)CCCC4)n1 | . | . | 3.02*
O=C(Cn1c2ccccc2c(=O)c2ccccc21)NCc1ccco1 | i | . | .
SMILES | BAP1 block | D1 allo mod | DAT uptake mod
CC1=C(C(=O)OCCCCl)C(c2ccc(C)cc2)NC(=O)N1 (stereo not drawn) | i | . | .
CCOC(=O)C(=O)Nc1nnc(Cc2ccc(OC)c(OC)c2)s1 | . | . | -0.459
CCCC(=O)N1CCN(c2ccc(C(=O)CC)cc2F)CC1 | i | . | .
O=C(Nc1ccc(N2CCCCC2)c(C(=O)O)c1)c1ccco1 | i | 0.0989 | -1.61
Cc1ccc(S(=O)(=O)NNC(=O)C2Cc3c(ccc4ccccc34)O2)cc1 (stereo not drawn) | . | . | -8.52*
O=C1CC(NCCc2ccc(Cl)cc2)C(=O)N1c1ccc(Br)cc1 (stereo not drawn) | i | . | .
Cc1ccc(-c2csc(NC(=O)CSC3=NCCS3)n2)cc1 | . | . | 0.508
COC(=O)c1ccc(C2CC(=O)NC3=C2C(=O)CCC3)cc1 (stereo not drawn) | i | -0.139 | -0.317
COc1ccc(C(=O)c2coc3ccc(O)c(CN4CCOCC4)c23)cc1 | i | 2.25 | 3.46*
COc1ccc(Cl)cc1NC(=O)c1cc2n(n1)C(C(F)(F)F)CC(c1ccco1)N2 (stereo not drawn) | i | . | .
Clc1ccc(OCc2nc(-c3ccccn3)no2)c(Br)c1 | i | -6.91* | 0.445
Cc1ccc(NC(=O)CS(=O)CC(=O)Nc2ccc3c(c2)OCO3)cc1Cl (stereo not drawn) | i | . | -7.55*
Cc1ccc(NC(=O)c2ccc([N+](=O)[O-])cc2)c(Br)c1 | i | . | .
CC(=O)c1ccc(N2CCN(C(=O)c3cc([N+](=O)[O-])ccc3F)CC2)c(F)c1 | i | . | .
Cc1nn(-c2ccccc2)c(C)c1C(=O)OC/C(O)=C(\C#N)c1nc2ccccc2[nH]1 | . | -2.12 | -7.91*
COc1ccc(C2C(C(=O)OCCOc3ccccc3)=C(C)NC3=C2C(=O)CCC3)cc1OC (stereo not drawn) | i | . | .
O=C(COc1ccc(-n2cnnn2)cc1)NC(=O)NCc1ccccc1 | i | -4.42* | 0.254
O=C(NCc1cccnc1)NC1(C(F)(F)F)Oc2ccc(Cl)cc2O1 (stereo not drawn) | i | . | -7.42*
O=C1/C(=C/Nc2ccc3c(c2)OCO3)CCc2ccccc21 | i | -6.15* | -0.00773
Cc1cc(C)nc(NC(=O)c2c(-c3c(Cl)cccc3Cl)noc2C)n1 | i | -0.112 | -2.92*
C=CCn1c(-c2ccc(N)cc2)nc2ccccc21 | i | -1.48 | -0.0645
COc1ccccc1NC(=O)c1cc(C(C)(C)C)oc1C | i | . | .
COc1ccc(C(=O)CSc2nc(C)cc(C)c2C#N)cc1 | i | . | .
CCN(CC)S(=O)(=O)c1ccc(C(=O)Nc2cccc(C)c2)cc1 | . | . | 0.636
COC(=O)c1ccccc1NC=C1C(=O)OC2(CCCCC2)OC1=O | i | . | -1.28
SMILES | BAP1 block | D1 allo mod | DAT uptake mod
COc1ccc(C(O)(C(=O)NNc2ccc(C)cc2)c2cccs2)cc1 (stereo not drawn) | . | . | -7.86*
Cc1cccc(C)c1NC(=O)CCC(=O)O | i | . | .
O=C(CSCc1ccc(Cl)cc1)Nc1ccccc1C(=O)N1CCOCC1 | . | . | -1.12
COc1ccc2c(c1)c(CC(=O)O)c(C)n2C(=O)c1ccccc1 | i | . | .
O=C1C(C=Nc2ccccc2O)=C(O)c2ccccc21 | i | -5.63* | -0.502
Cc1noc(C)c1S(=O)(=O)NCC(=O)O | i | 0.503 | 2.27*
CCOc1ccc(C(=O)N(C)c2nnc(C34CC5CC(CC(C5)C3)C4)s2)cc1 | i | . | .
COc1ccccc1NC(=O)CCCN1C(=O)c2cccc3cccc(c23)C1=O | i | . | .
O=C(Nc1cccc2ccccc12)c1ccc2c(c1)C(=O)N(c1ccc(I)cc1)C2=O | i | . | .
COc1ccc(C2C3=C(CC(C)(C)CC3=O)Nc3cc4c(cc32)OCO4)cc1 (stereo not drawn) | . | . | 2.46*
CCN(CC)S(=O)(=O)c1ccc(C(=O)OCCN2C(=O)CCC2=O)cc1 | i | -4.9* | .
COc1cc(OC)c2c(-c3ccccc3)cc(=O)oc2c1C(CC(=O)N1CCCC1)c1ccc2c(c1)OCO2 (stereo not drawn) | . | . | 2.09*
Cc1ccc(NC(=O)c2cc(Cl)nc3ccccc23)cc1 | . | . | -2.46*
O=C(c1cc(-c2ccc(Cl)cc2)on1)N1CCOCC1 | i | -3.41 | 0.88

Source: PubChem (several laboratories)
